High-throughput results deposited in PubChem BioAssay by Broad Institute.
CASP6 VEID inh: caspase-6 (human) enzyme inhibition. AID 686996. purified caspase-6, Z-VEID-R110 cleavage fluorescence. 350,000 compounds, 0.53% hits. inhibition, % at 12.5 µM;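 active = mean inhibition across replicates at least about 35%, with every replicate also reaching that limit, limit read from the data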;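 also: 0% = median of neutral control wells and 100% = no fluorescence left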
Target sequence (P55212 24-179 limits assumed): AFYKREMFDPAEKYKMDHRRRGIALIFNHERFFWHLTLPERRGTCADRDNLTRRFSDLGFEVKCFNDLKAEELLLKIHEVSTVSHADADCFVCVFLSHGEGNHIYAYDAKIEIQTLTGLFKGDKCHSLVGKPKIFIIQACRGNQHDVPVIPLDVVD
Target sequence (P55212 194-293 limits assumed): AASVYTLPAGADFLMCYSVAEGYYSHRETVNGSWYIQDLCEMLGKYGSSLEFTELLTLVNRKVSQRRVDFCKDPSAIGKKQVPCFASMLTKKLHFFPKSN
N-glyco inh: blocks N-linked glycosylation in D54 reporter cells; reporter increase, % at 12.5 µM; 360,000 compounds, 0.23% hits; D54 ERlucT glycosylation luciferase reporter, 24 h; percent of 100 nM tunicamycin response;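 active = mean luciferase reporter signal, scaled so untreated is 0 and the glycosylation-blocking control 100, at or above a set limit in every replicate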;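 also: luciferase carries N-glycosylation sites so blocking glycosylation raises the light; 0% = median of neutral control wells and 100% = median of 100 nM tunicamycin wells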
CDK5 p35 inh: blocks human CDK5/p35 kinase activity; Recombinant CDK5/p35, ADP-Glo luminescence, 60 min; inhibition, % at 10 µM; 330,000 compounds, 0.01% hits; AID 488839;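 active = highest replicate inhibition of at least 50% and at least 75% of replicates reaching 50%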;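 also: plate controls were DMSO neutral control for no effect and GW8510 at 10 µM for full effect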
ALR H2O2 inh: blocks human ALR sulfhydryl oxidase activity | P55789 | purified ALR, DTT oxidation, H2O2 HRP-luminol luminescence | inhibition, % (test concentration not listed) | 290,000 compounds, 3.8% hits;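 active = mean replicate inhibition above about 79%, with every replicate also reaching it, limit read from the data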
Target sequence (P55789 whole entry, looked up): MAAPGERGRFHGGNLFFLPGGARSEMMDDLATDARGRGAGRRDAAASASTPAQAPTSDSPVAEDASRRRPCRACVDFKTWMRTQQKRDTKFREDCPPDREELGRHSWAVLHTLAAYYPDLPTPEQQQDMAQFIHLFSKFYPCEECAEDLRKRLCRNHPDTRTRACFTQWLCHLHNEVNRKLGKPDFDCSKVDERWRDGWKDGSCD
Mot1-301 SUMO: inhibitors of SUMOylation pathway: yeast Mot1-301 growth rescue | S. cerevisiae Mot1-301 growth rescue, ATP luminescence, 38.5C; percent above DMSO median, 100 means doubled | growth rescue, % at 18.8 µM | 320,000 compounds, 1% hits | AID 2716;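 active = every valid replicate shows activation above 250% relative to neutral control wells; inactive = the rest, any valid replicate at or below 250%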;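 also: OY570 slx delta 5 strain wells were the positive control but not used for scaling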
NSD2 HMT inh: inhibitors of human histone methyltransferase NSD2. inhibition, % at 12.5 µM. NSD2 peptide methylation, AlphaScreen, 120 min. 310,000 compounds, 0.54% hits. O96028; in the data active = inhibition above about 50%
* hit, by the source's call. The list is not random: actives were taken first. Their share in the collection is about 3.9%.

Results for CSCCC(NC(=O)c1ccccc1)C(=O)N1CCN(C(=O)c2ccccc2)CC1 (centres undefined) ?
CASP6 VEID inh: -3.7; N-glyco inh: 1.0; CDK5 p35 inh: 0.0; Mot1-301 SUMO: -14.9; NSD2 HMT inh: 1.4

How did CCN1CCCC1CNC(=O)CS(=O)(=O)Cc1nc(-c2ccccc2C)oc1C (centres undefined) do in these assays?
CASP6 VEID inh: -5.3; N-glyco inh: -1.2; CDK5 p35 inh: -1.5; ALR H2O2 inh: -3.1; Mot1-301 SUMO: 222.1

Results for Cn1c(=O)c2c(ncn2CC(=O)Nc2nc3ccc(F)cc3s2)n(C)c1=O ?
N-glyco inh: -0.2; CDK5 p35 inh: 0.6; ALR H2O2 inh: 98.8*; Mot1-301 SUMO: 1.4; NSD2 HMT inh: -1.2

What do the screens show for `Cc1ccccc1SCC(=O)Nc1cccc(C#N)c1`?
N-glyco inh: -1.4; CDK5 p35 inh: 3.2; ALR H2O2 inh: -6.6; Mot1-301 SUMO: 102.9; NSD2 HMT inh: 5.2

What do the screens show for `COc1ccc2c(c1)C(=O)N(c1ccccc1OC)C(=O)C2`?
CASP6 VEID inh: 22.0; N-glyco inh: -0.7; CDK5 p35 inh: -0.8; ALR H2O2 inh: -7.1; Mot1-301 SUMO: 6.1; NSD2 HMT inh: 3.4

What do the screens show for `C[N+]1(C)CCC(OC(=O)C(O)(c2ccccc2)C2CCCC2)C1` (centres undefined)?
CASP6 VEID inh: -2.4; N-glyco inh: -0.1; CDK5 p35 inh: -1.1; ALR H2O2 inh: 1.0; Mot1-301 SUMO: 373.1*

What do the screens show for `C[C@@H]1CCCCO[C@@H](CN(C)CC2CC2)[C@@H](C)CN([C@H](C)CO)C(=O)c2cc(NC(=O)CCC(F)(F)F)ccc2O1`?
CASP6 VEID inh: 0.1

What do the screens show for `COCCOC(=O)C1=C(C)NC2=C(C(=O)CCC2)C1c1ccc2c(c1)OCO2` (centres undefined)?
CASP6 VEID inh: 3.4; N-glyco inh: -1.3; CDK5 p35 inh: 1.6; ALR H2O2 inh: -3.2; Mot1-301 SUMO: 2.4; NSD2 HMT inh: -0.5

What do the screens show for `COc1cc(C)c(S(=O)(=O)NCc2ccc3c(c2)OCO3)cc1C`?
CASP6 VEID inh: 1.2; N-glyco inh: 0.9; CDK5 p35 inh: -0.4; ALR H2O2 inh: -9.2; Mot1-301 SUMO: 0.7

How did O=C1c2cccnc2C(=O)N1CO do in these assays?
N-glyco inh: 1.7; CDK5 p35 inh: 1.1; ALR H2O2 inh: -3.9; Mot1-301 SUMO: -8.8; NSD2 HMT inh: 0.5

Results for COc1ccc(OCc2nnc(SC3CCOC3=O)n2-c2ccccc2)cc1 (centres undefined) ?
CASP6 VEID inh: 0.9; N-glyco inh: 1.3; CDK5 p35 inh: -1.6; ALR H2O2 inh: -4.5; Mot1-301 SUMO: -1.6; NSD2 HMT inh: 1.2

Results for COc1ccc(Nc2nc(NCC3CCCO3)c3ccccc3n2)c(OC)c1 (centres undefined) ?
CASP6 VEID inh: -0.9; N-glyco inh: 1.0; CDK5 p35 inh: -4.5; ALR H2O2 inh: 98.2*; Mot1-301 SUMO: 124.6; NSD2 HMT inh: 8.2

How did C[C@@H]1CN([C@@H](C)CO)C(=O)Cc2cc(NC(=O)C3CCCCC3)ccc2O[C@H]1CN(C)C do in these assays?
CASP6 VEID inh: 1.6

What do the screens show for `CCOc1ccc(NC2CCN(C(C)=O)CC2)cc1`?
CASP6 VEID inh: 3.0; N-glyco inh: 1.2; CDK5 p35 inh: -0.8; ALR H2O2 inh: 90.9*; Mot1-301 SUMO: -1.2

Results for CCOc1cc(C=NNC(=O)c2cccc(S(=O)(=O)N3CCCC3)c2)ccc1O ?
CASP6 VEID inh: 2.7; N-glyco inh: -2.7; CDK5 p35 inh: -7.3; ALR H2O2 inh: 95.1*; Mot1-301 SUMO: -12.4; NSD2 HMT inh: 1.2

What do the screens show for `COc1ccc(C(=O)NC(=S)NNC(=O)c2cccnc2)cc1`?
CASP6 VEID inh: -0.5; N-glyco inh: -0.5; CDK5 p35 inh: 1.1; ALR H2O2 inh: 98.6*; Mot1-301 SUMO: 14.2; NSD2 HMT inh: -2.4

What do the screens show for `CN(C)c1ccc(/C=C(\NC(=O)c2ccccc2)C(=O)NCCCN2CCOCC2)cc1`?
CASP6 VEID inh: -9.3; N-glyco inh: 0.2; CDK5 p35 inh: -1.2; ALR H2O2 inh: 98.4*; Mot1-301 SUMO: 6.2; NSD2 HMT inh: -0.7

Results for CC(C)(C)c1ccc(C(=O)CCCSC2=C(C#N)C(c3ccco3)C3=C(CCCC3=O)N2)cc1 (centres undefined) ?
N-glyco inh: -4.9; CDK5 p35 inh: -0.8; ALR H2O2 inh: 3.4; Mot1-301 SUMO: -7.3; NSD2 HMT inh: 5.4

How did C[C@H]1CN([C@@H](C)CO)C(=O)c2cc(NC(=O)Cn3cnnn3)ccc2O[C@H]1CN(C)S(=O)(=O)c1cn(C)cn1 do in these assays?
CASP6 VEID inh: 0.4

How did O=C(O)c1ccccc1/C=N/n1c(C2CCCCC2)n[nH]c1=S do in these assays?
CASP6 VEID inh: 3.4; N-glyco inh: -0.9; CDK5 p35 inh: 0.4; ALR H2O2 inh: 97.7*; Mot1-301 SUMO: -7.9; NSD2 HMT inh: -1.3

What do the screens show for `CC(C)(C)c1ccc(OCC(=O)Nc2ccncc2)c(Br)c1`?
CASP6 VEID inh: -1.7; N-glyco inh: 34.0*; CDK5 p35 inh: 0.7; Mot1-301 SUMO: 19.3; NSD2 HMT inh: 0.6

What do the screens show for `O=C(NCC1CCCO1)c1cc2c([nH]c3ccccc32)c(-c2cccc(Cl)c2)n1` (centres undefined)?
N-glyco inh: -11.0; CDK5 p35 inh: 1.5; ALR H2O2 inh: 2.5; Mot1-301 SUMO: 31.2

What do the screens show for `Cc1ccc(C(=O)Nc2nc(-c3ccc([N+](=O)[O-])cc3)cs2)o1`?
CASP6 VEID inh: 1.9; N-glyco inh: 1.6; CDK5 p35 inh: 0.3; ALR H2O2 inh: 98.1*; Mot1-301 SUMO: -17.1; NSD2 HMT inh: -0.8

Results for CC[C@@]1(c2ccccc2OC)ON(c2ccccc2C(F)(F)F)C1=O ?
N-glyco inh: 43.1*; CDK5 p35 inh: 0.7; ALR H2O2 inh: 4.3; Mot1-301 SUMO: 40.6

How did Cc1noc(C)c1NC(=O)Nc1ccc2c(c1)C(=O)N([C@@H](C)CO)C[C@@H](C)[C@H](CN(C)C(=O)CCCN(C)C)OCCCC[C@H](C)O2 do in these assays?
CASP6 VEID inh: 2.0

Results for CO[C@@H]1CN(C)C(=O)c2cc(NC(=O)c3cnccn3)ccc2OC[C@@H](C)N(CC2CC2)C[C@@H]1C ?
CASP6 VEID inh: 1.8

Results for COc1cc(/C=N/N2CCOCC2)ccc1OCc1ccccc1 ?
CASP6 VEID inh: 0.8; N-glyco inh: -2.6; CDK5 p35 inh: -2.2; ALR H2O2 inh: -4.5; Mot1-301 SUMO: 795.4; NSD2 HMT inh: 3.8

What do the screens show for `COC(=O)CSc1nc(-c2ccccc2)cc(-c2ccco2)c1C#N`?
N-glyco inh: 3.0; CDK5 p35 inh: 0.1; ALR H2O2 inh: 94.8*; Mot1-301 SUMO: -0.9; NSD2 HMT inh: -4.2

What do the screens show for `COc1ccc(Nc2c(-c3ccc(OC)cc3)nc3cnccn23)cc1`?
CASP6 VEID inh: 4.0; N-glyco inh: 2.1; CDK5 p35 inh: 0.0; ALR H2O2 inh: 98.5*; NSD2 HMT inh: 2.3

Results for COc1ccccc1C(=O)Nc1ccc2c(c1)C(=O)N(C)C[C@@H](OC)[C@H](C)CN(CC1CC1)[C@@H](C)CO2 ?
CASP6 VEID inh: 2.8
